In PubChem BioAssay (NCATS):
Results filed as inconclusive are left out. The source made the active and inactive calls. Unless noted, calls come from the whole dose curve; as a rule, active = well fitted curve in the direction sought with a large enough effect; inconclusive = small, poorly fitted or top-dose-only effect, or another doubt; inactive = no such curve, though single readings can be large; an effect the other way counts as inactive or inconclusive.

What was measured:
[1] = molecular target: Cytochrome P450 1A2 (Homo sapiens) (UniProt P05177); test: p450-cyp1a2 (AID 410; calls by dose curve; note: potency is the fitted concentration of half-maximal effect;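 for activity change, negative = inhibition: -100% = full effect of reference inhibitor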)
Cytochrome P450 1A2 (Homo sapiens), sequence (P05177 whole entry, looked up): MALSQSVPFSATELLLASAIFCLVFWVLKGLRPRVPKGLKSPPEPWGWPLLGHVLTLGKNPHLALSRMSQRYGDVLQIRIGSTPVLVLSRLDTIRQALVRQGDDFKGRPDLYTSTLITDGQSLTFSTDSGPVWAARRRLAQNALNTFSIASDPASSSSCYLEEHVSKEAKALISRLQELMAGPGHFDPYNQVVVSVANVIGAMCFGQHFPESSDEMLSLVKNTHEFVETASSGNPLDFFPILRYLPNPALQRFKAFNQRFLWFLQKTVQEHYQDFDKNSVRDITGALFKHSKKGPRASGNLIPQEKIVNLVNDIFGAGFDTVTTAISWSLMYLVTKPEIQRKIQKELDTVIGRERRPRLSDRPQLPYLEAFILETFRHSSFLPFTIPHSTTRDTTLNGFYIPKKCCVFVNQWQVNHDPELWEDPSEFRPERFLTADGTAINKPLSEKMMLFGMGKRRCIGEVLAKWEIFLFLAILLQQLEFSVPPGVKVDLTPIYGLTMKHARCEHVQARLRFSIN
In short: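 Human CYP1A2 (20nM) demethylated Luciferin-ME at its Km (100uM) in 100mM KPO4. After 10 min compound preincubation, NADPH regeneration ran the reaction 60 min at room temperature. Luciferin was read by luminescence, normalized to 57 uM furafylline.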

[2] = NFAT Signaling Pathway (AID 444; active = well fitted curve in either direction with a large enough effect, not every such curve was filed as active;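 note: carbachol stimulus at about its EC50 of 1 µM final; % is set by controls: 0 for no effect and ±100 for the full control effect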); details: Jurkat NFAT-bla M1, carbachol, beta-lactamase ratio, 5 h; at 17.2 µM (top of the series) unless noted
In short: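 Jurkat cells with NFAT-driven β-lactamase reporter and co-expressed M1 receptor, stimulated with carbachol (final 1 uM, ~EC50), compound titration, 5 h at 37 °C. CCF4 loaded 1 h at RT; 460/530 nm ratio gave %activity and AC50.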

[3] = Stat Signaling Pathway (AID 446; active = well fitted curve in either direction with a large enough effect, not every such curve was filed as active;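 note: ME-180 cervical cancer cells given 40 pM IL-6 alongside compound; SIE-controlled beta-lactamase reporter measured as 460/530 nm FRET emission ratio; % is set by controls: 0 for no effect and ±100 for the full control effect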); details: ME-180 SIE beta-lactamase reporter, IL-6 stimulated, 5 h; at 17.2 µM (top of the series) unless noted
In short: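 IL-6/STAT signaling read in ME-180 cells via an SIE beta-lactamase reporter. Stimulus was 40 pM IL-6 (its AC50) for 5 hrs, so both activation and inhibition register.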

[4] = molecular target: Glucocorticoid receptor (Homo sapiens) (UniProt P04150); test: GR-GFP Redistribution (AID 450;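 active = compounds whose dose series gives a full or clear partial fitted curve of increased nuclear translocation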; note: potency is the fitted concentration of half-maximal effect)
Glucocorticoid receptor (Homo sapiens), sequence (P04150 whole entry, looked up, the tested form may be a part): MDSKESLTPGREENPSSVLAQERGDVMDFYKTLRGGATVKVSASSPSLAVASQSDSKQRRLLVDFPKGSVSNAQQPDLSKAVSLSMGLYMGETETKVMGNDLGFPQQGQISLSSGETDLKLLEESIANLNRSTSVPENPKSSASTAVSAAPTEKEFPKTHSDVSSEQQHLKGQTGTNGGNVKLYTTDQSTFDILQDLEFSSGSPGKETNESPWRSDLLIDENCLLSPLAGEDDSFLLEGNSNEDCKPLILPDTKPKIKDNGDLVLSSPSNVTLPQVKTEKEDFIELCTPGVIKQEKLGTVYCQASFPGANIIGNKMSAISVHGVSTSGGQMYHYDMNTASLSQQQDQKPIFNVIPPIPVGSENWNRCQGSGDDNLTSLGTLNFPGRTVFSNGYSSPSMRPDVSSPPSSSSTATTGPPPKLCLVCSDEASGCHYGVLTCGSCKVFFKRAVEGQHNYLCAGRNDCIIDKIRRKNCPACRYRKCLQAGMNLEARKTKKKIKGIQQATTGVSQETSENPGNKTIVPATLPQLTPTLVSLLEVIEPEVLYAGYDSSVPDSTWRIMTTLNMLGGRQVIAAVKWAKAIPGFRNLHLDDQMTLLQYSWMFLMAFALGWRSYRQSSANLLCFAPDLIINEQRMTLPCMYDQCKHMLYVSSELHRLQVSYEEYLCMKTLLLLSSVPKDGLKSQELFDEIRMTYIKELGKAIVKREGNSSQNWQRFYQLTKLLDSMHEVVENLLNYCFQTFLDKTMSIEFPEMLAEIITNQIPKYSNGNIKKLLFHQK

[5] = molecular target: Glucocorticoid receptor (Homo sapiens) (UniProt P04150); test: GR-EFC Redistribution (AID 451; calls by dose curve; note: potency is the fitted concentration of half-maximal effect); details: CHO-K1 GR-EFC translocation, beta-gal luminescence, 2 h
In short: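 CHO-K1 cells expressing nuclear EA and GR-ED fragments of b-gal; compounds titrated up to 46 uM final, 2 h at 37 C. GR nuclear translocation read as complemented b-gal luminescence after 1 h RT detection.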

[6] = molecular target: 3',5'-cyclic-AMP phosphodiesterase 4B (Homo sapiens) (UniProt Q07343); test: qHTS Assay for Inhibitors of PDE-IV (AID 607; active = well fitted activation curve with a large enough effect in the main read-out, with a control signal flat, not every such curve was filed as active; note: % of control where 0% means no effect)
3',5'-cyclic-AMP phosphodiesterase 4B (Homo sapiens), sequence (Q07343 whole entry, looked up): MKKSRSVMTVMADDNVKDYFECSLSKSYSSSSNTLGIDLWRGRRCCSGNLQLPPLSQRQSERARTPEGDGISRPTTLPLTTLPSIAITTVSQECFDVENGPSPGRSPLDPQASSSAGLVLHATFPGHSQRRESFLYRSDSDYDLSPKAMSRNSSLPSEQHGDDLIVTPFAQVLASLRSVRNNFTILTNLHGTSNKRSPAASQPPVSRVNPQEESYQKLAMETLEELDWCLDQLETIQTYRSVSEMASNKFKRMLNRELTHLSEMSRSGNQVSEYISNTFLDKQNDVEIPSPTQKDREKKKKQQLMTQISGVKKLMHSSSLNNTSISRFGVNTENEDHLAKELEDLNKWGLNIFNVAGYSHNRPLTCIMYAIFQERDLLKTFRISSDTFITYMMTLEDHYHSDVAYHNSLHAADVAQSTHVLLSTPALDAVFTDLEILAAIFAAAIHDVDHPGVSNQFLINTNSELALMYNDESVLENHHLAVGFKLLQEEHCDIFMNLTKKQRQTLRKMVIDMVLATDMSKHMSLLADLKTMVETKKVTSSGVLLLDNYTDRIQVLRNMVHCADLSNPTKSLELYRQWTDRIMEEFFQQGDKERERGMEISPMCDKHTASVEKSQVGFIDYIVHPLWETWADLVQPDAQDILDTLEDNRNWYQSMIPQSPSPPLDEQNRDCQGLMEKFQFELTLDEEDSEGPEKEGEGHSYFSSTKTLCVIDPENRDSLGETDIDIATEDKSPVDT
In short: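 Live HEK293 cells with a modified cyclic nucleotide-gated (CNG) channel report intracellular cAMP via membrane-potential dye fluorescence (ex 535/em 590 nm). Endogenous PDE-IV was targeted. Compounds were tested at up to 22.9 uM final; RO 20-1724 100 uM served as control.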

[7] = molecular target: Guanine nucleotide-binding protein G(i) subunit alpha-1 (Homo sapiens) (UniProt P63096); test: qHTS Assay for Inhibitors of RGS12 GoLoco Motif Activity (Green Fluorophore) (AID 879);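 note: 0% = labeled peptide with Gαi1 and full inhibition = labeled peptide alone without protein; negative values mean loss of peptide binding seen as reduced polarization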
Guanine nucleotide-binding protein G(i) subunit alpha-1 (Homo sapiens), sequence (P63096 whole entry, looked up): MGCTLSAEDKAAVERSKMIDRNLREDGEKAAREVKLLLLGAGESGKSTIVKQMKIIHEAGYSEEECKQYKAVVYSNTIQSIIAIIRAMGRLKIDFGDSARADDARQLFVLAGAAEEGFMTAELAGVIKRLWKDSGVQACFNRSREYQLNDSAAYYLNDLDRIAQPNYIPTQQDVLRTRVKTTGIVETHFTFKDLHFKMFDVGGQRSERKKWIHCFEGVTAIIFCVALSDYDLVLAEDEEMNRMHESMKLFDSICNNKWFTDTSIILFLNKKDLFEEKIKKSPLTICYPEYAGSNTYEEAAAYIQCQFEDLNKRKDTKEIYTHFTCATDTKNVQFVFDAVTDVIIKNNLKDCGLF
In short: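 Fluorescence polarization assay: 50 nM Gαi1 with 10 nM FITC-labeled RGS12 GoLoco peptide in 10 mM Tris pH 7.5, 150 mM NaCl, 0.1 mM GDP, 0.05% NP40, 10 min at room temperature with compound.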

[8] = molecular target: Cytochrome P450 3A4 (Homo sapiens) (UniProt P08684); test: qHTS Assay for Activators of Cytochrome P450 3A4 (AID 885); note: nearly all actives have a fitted effect of over 65% in size
Cytochrome P450 3A4 (Homo sapiens), sequence (P08684 whole entry, looked up): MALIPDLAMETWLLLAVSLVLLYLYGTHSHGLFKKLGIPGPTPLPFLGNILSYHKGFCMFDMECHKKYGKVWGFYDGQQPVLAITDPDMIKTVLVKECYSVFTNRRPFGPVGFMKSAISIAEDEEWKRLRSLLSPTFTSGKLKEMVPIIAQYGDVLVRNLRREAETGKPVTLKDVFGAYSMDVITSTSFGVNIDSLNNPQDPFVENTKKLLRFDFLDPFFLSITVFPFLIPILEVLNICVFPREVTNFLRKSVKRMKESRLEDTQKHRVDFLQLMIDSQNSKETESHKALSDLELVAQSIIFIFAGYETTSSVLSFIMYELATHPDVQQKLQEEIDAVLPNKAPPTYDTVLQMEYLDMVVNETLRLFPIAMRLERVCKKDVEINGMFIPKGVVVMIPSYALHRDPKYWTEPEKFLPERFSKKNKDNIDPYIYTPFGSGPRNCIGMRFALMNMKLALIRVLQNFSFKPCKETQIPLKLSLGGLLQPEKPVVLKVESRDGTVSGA
In short: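 Quantitative HTS format: compounds preincubated with 20nM human CYP3A4 and Luciferin-PPXE substrate at KM, reaction started by NADPH regeneration, stopped after 60 min, luciferase luminescence read 20 min later.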

[9] = qHTS Assay for Identification of Small Molecule Agonists for Thrombopoietin (TPO) Signaling Pathway (AID 917); note: % is set by controls: 0 for no effect and ±100 for the full control effect
In short: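 Reporter: GpIIb promoter–luciferase in murine Ba/F3 expressing human TPO receptor. Pre-starved of IL-3 overnight; compounds with 26 pM TPO, 24 hrs, 37 C/5% CO2; luminescence read.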

[10] = molecular target: Pyruvate kinase (Leishmania mexicana) (UniProt Q27686); test: qHTS Validation Assay for Inhibitors of Leishmania Mexicana Pyruvate Kinase (AID 945);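 note: 0% = DMSO only neutral control wells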
Pyruvate kinase (Leishmania mexicana), sequence (Q27686 2-499 E452W): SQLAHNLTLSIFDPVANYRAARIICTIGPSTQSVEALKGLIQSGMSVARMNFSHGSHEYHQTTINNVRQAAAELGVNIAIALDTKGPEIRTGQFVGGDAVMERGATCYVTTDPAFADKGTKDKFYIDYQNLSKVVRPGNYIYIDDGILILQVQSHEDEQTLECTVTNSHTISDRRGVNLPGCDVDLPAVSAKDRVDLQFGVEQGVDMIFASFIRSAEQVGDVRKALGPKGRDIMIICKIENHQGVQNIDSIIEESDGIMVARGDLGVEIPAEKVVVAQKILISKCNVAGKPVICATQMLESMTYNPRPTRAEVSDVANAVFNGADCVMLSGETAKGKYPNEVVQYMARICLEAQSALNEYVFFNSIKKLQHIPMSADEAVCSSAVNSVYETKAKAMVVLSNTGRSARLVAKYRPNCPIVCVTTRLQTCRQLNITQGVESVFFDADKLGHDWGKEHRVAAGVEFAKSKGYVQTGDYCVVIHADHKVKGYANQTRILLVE
In short: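 Luminescent ATP detection (PKLight) after a 1 h room-temperature reaction of 0.2 nM LmPYK E451W mutant with 0.5 mM PEP and 0.1 mM ADP at pH 7.2. Activity is normalized to DMSO-only control wells.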

[11] = molecular target: Pyruvate kinase PKM (Homo sapiens) (UniProt P14618); test: qHTS Assay for Inhibitors of Human Muscle Pyruvate Kinase (AID 958)
Pyruvate kinase PKM (Homo sapiens), sequence (P14618 whole entry, looked up): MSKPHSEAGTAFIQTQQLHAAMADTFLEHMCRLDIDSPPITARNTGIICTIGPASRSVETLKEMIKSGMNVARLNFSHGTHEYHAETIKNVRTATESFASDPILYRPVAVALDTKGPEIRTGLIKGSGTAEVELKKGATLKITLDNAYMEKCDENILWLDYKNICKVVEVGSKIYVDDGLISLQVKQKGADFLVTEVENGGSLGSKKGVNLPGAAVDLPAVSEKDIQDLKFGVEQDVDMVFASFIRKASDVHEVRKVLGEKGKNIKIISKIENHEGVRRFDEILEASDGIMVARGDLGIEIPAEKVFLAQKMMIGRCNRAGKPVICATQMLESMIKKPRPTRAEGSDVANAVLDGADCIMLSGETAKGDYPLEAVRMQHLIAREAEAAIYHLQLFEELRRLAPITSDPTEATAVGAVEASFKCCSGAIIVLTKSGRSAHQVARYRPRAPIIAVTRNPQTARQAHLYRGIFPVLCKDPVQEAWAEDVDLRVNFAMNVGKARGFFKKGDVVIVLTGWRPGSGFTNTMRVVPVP
In short: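 PKM2, human, >95% pure, 0.1 nM; PEP 0.5 mM (Km), ADP 0.1 mM; 50 mM imidazole pH 7.2, 50 mM KCl, 0.01% Tween 20, 0.05% BSA; 1 h RT; luciferase luminescence readout.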

[12] = molecular target: Alpha-galactosidase A (Homo sapiens) (UniProt P06280); test: Counterscreen for Glucocerebrosidase Inhibitors: qHTS Assay for Human alpha-Galactosidase at pH 4.5 (AID 992); note: 0% is about no effect
Alpha-galactosidase A (Homo sapiens), sequence (P06280 whole entry, looked up): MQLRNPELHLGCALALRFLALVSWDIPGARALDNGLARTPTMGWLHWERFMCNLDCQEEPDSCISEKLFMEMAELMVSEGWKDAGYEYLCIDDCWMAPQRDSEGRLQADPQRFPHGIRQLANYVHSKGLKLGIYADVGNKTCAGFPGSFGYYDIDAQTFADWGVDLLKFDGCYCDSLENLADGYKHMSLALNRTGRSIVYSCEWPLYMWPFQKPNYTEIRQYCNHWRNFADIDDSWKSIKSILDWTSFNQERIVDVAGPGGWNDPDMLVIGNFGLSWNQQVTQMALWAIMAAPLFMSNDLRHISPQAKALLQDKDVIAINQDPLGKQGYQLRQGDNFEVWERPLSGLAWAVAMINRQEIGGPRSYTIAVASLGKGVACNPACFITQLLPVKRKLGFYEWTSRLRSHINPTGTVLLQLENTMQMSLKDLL
In short: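 Read-out is 4-methylumbelliferone fluorescence (365 nm excitation, 440 nm emission) after a pH 10 NaOH/glycine stop. Reactions held 2 nM enzyme and 80 uM substrate at pH 4.5 for 20 min at room temperature.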

[13] = molecular target: Mitogen-activated protein kinase 10 (Mus musculus) (UniProt Q61831); test: JNK3 AlphaScreen Assay (AID 530; active = well fitted curve in either direction with a large enough effect, not every such curve was filed as active;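 note: kinase came from lysate of stimulated human HepG2 cells; signal reports phosphorylation of biotinylated GST-cJun 1-79 at Ser73 with 10 µM ATP; % is set by controls: 0 for no effect and ±100 for the full control effect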)
In short: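 qHTS format: compounds tested as titrations against IL-1beta/TNF-alpha-activated HepG2 lysate JNK3 with biotin-GST-cJun substrate and 10 uM ATP at room temperature. Loss of anti-phospho-cJun AlphaScreen signal indicates inhibition.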

[14] = molecular target: Cytochrome P450 2C9 (Homo sapiens) (UniProt P11712); test: qHTS Assay for Inhibitors and Substrates of Cytochrome P450 2C9 (AID 883); note: nearly all actives have a fitted effect of over 60% in size; note: potency is the fitted concentration of half-maximal effect
Cytochrome P450 2C9 (Homo sapiens), sequence (P11712 whole entry, looked up): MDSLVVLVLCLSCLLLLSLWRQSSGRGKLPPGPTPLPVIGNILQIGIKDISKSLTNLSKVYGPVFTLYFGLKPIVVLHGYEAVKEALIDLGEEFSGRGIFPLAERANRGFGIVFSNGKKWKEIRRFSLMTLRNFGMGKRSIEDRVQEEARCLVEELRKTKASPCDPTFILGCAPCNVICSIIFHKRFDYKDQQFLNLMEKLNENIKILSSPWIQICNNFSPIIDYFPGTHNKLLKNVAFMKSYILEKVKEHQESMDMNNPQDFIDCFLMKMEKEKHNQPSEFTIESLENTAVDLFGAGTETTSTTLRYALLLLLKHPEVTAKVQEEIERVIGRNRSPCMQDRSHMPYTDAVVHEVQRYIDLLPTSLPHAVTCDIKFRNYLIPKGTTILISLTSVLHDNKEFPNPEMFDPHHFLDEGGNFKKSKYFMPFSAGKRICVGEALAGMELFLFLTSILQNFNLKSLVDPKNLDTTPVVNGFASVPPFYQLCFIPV
In short: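 10nM CYP2C9 + 100uM Luciferin-H (=KM), 25mM KPO4; cpd 10 min 37C; NADPH regen, 60 min 37C; stop/detect with P450 Glo-Buffer 20 min; luminescence. Norm. to 57uM sulphaphenazole as full inhibition.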

[15] = molecular target: Muscarinic acetylcholine receptor M1 (Rattus norvegicus) (UniProt P08482); test: qHTS Assay for Antagonists of Acetylcholine Muscarinic M1 Receptor: Kinetic Measurement of Intracellular Calcium Response (AID 943); note: potency is the fitted concentration of half-maximal effect; nearly all actives have a fitted effect of over 75% in size
In short: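 CHO cells stably expressing rat M1 were loaded with no-wash Fluo-4 dye for 1 h at 37C, pre-incubated 10 min with compound, then challenged with EC80 carbachol (100 nM final); kinetic calcium read 4 min, peak/basal ratio.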

[16] = molecular target: Pyruvate kinase PKM (Homo sapiens) (UniProt P14618); test: qHTS Assay for Activators of Human Muscle Pyruvate Kinase (AID 954; active = well fitted curve in the direction sought with a large enough effect, not every such curve was filed as active;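 note: 0% = uninhibited enzyme and -100% = no enzyme or full thiadiazolimine inhibition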)
In short: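 Enzyme was run at intermediate activity so both inhibitors and activators could be detected. ATP formed from ADP and PEP by 0.1 nM human PKM2 during a 1 h room-temperature incubation was quantified by coupled luciferase luminescence.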

[17] = molecular target: alpha-glucosidase (Oryza sativa, rice) (UniProt Q653V4); test: Counterscreen for Glucocerebrosidase Inhibitors: qHTS Assay for Rice alpha-Glucosidase at pH 5.0 (AID 997);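 note: 0% = full activity with enzyme and -100% = basal without enzyme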
In short: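 Rice alpha-glucosidase (4 nM final) with 400 uM 4-methylumbelliferyl-alpha-D-glucopyranoside in citrate buffer pH 5.0, 20 min at room temperature, stopped at pH 10; fluorescence 365/440 nm, compounds 0.7 nM–77 uM, AC50 from Hill fits.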

[18] = molecular target: Cytochrome P450 3A4 (Homo sapiens) (UniProt P08684); test: qHTS Assay for Inhibitors and Substrates of Cytochrome P450 3A4 (AID 884); note: potency is the fitted concentration of half-maximal effect; nearly all actives have a fitted effect of over 50% in size
In short: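 20 nM human CYP3A4 with 25 uM Luciferin-PPXE (at KM) in 200 mM KPO4, preincubated 10 min with compound; NADPH regeneration started a 60 min RT reaction. Luciferin detected by luminescence, normalized to 57 uM ketoconazole as full inhibition.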

[19] = qHTS Assay for Identification of Small Molecule Antagonists for NFkB Signaling Pathway (AID 895; active = well fitted inhibition curve with a large enough effect in the signal ratio, with a control signal flat, not every such curve was filed as active; the % refers to the signal ratio; note: potency is the fitted concentration of half-maximal effect)
In short: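 ME-180 NFkB-bla cells (beta-lactamase under NFkB response element), plated overnight, treated with compound then 10 pM TNF alpha (about EC50) for 5 hrs at 37 C. LiveBLAzer FRET read at 460/530 nm emission, 405 nm excitation.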

[20] = molecular target: Cytochrome P450 2C19 (Homo sapiens) (UniProt P33261); test: qHTS Assay for Inhibitors and Substrates of Cytochrome P450 2C19 (AID 899); note: potency is the fitted concentration of half-maximal effect; nearly all actives have a fitted effect of over 60% in size
In short: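 Luminescent read-out of luciferin formed from Luciferin-H EGE (10uM, equal to KM). Enzyme 5nM in 50mM KPO4; compound added, 10 min at 37C, then NADPH regenerating system for 60 min at 37C. Full inhibition defined by 57uM ketoconazole.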

CNC(=O)[C@@H]1O[C@@H](n2cnc3c(NCc4cccc(I)c4)ncnc32)[C@H](O)[C@@H]1O
inactive: Potency [1] | activity change, negative = inhibition [2] 9.56% [at 38 µM] | activity, negative = inhibition [3] -11.2% [at 38 µM] | Potency [4] > 46 µM | Potency [5] > 46 µM | Potency [6] | outcome [7] | Potency [8] | Potency [9] | Potency [10] | Potency [11] | outcome [12]

CCCCCCCCCCCCCCCCCC(=O)O[C@H](CC(=O)O)C[N+](C)(C)C
inactive: Potency [1] | activity, negative = inhibition [3] -28.3% [at 38 µM] | Potency [4] > 46 µM | Potency [5] > 46 µM | Potency [13] | Potency [6] | outcome [7] | Potency [14] | Potency [9] | Potency [10] | outcome [16] | outcome [12] | outcome [17]
active: Potency [15] 1 µM

C#CCN1C(C)=C(C(=O)OC)[C@@H](c2cccc([N+](=O)[O-])c2)C(C(=O)OCC)=C1C
inactive: activity, negative = inhibition [3] -3.77% [at 38 µM] | Potency [4] > 46 µM | Potency [5] > 46 µM | Potency [13] | Potency [6] | Potency [8] | Potency [9] | Potency [10] | outcome [16] | outcome [12]
active: Potency [1] 12.6 µM | Potency [14] 0.316 µM | Potency [18] 3.16 µM | Potency [19] 3.55 µM | Potency [20] 5.01 µM
